Bioassay records as filed in PubChem.
An excerpt weighted towards active compounds, which were near 3.5% of everything screened.
Pf apPOL block: Pf-apPOL DNA polymerase inhibition. Recombinant Pf-apPOL, molecular beacon fluorescence, 1.5 h. inhibition, % at 10 µM. 0.25% of 210,000 active. AID 1794808
mHTT CaM bind: mHTT-calmodulin interaction abrogation | P42858 | AlphaScreen His-mHTT/GST-CaM binding, luminescence | inhibition, % at 15 µM | 3.6% of 190,000 active | AID 1671202
Large screens that a line does not name were inactive. Rule as the data show it: active = inhibition above about 50%; inactive = the rest.

COc1ccc(C=C2Oc3c(ccc4c3CN(Cc3cccnc3)CO4)C2=O)cc1	none
O=C(CN1CCCCCC1)Nc1c2c(nc3c1CCC3)CCCC2	none
Cc1cc2ccccc2n1CCNS(=O)(=O)c1ccc(Br)cc1	none
Cc1ccc(N2C(=O)CC(N3CCN(Cc4ccccc4)CC3)C2=O)cc1Cl (stereo not drawn)	none
Cc1cccc(CN2CCc3nc(N4CCC(C)CC4)ncc3C2)c1	none
Cc1ccc(S(=O)(=O)c2cc3c(=O)n4cccc(C)c4nc3n(C3CCCC3)c2=N)cc1	none
O=C(NCCCN1CCCC1)C1CCc2sc(C(=O)N3CCCCCC3)cc2C1 (stereo not drawn)	none
CCOCC(=O)N1CCCC(c2ccnc(Nc3ccc(OC)cc3)n2)C1 (stereo not drawn)	none
CN1CCCN(Cc2ccc(Br)cc2)CC1	Pf apPOL block 75
Cc1ccccc1CSCc1ccc(C(=O)O)o1	none
CCOc1ccccc1NC(=O)c1c(NCc2cccn2C)sc2c1CCC2	none
COCCCNC(=O)CN1C(=O)/C(=C/c2ccc(C(F)(F)F)cc2)Sc2ccccc21	mHTT CaM bind 56
Nc1ccc(Oc2ccc(N)c(N)c2)cc1	mHTT CaM bind 87.6
O=C1C2CC=CCC2C(=O)N1c1ccc(NC2CCCc3ccccc32)c([N+](=O)[O-])c1 (stereo not drawn)	none
Cc1ccc(O)c(NC(=O)c2nn3c(c2Cl)NC(c2cccs2)CC3C(F)(F)F)c1 (stereo not drawn)	mHTT CaM bind 55
O=C(c1ccc(Sc2cccc(Cl)c2)c([N+](=O)[O-])c1)N1CCC2(CC1)OCCO2	mHTT CaM bind 60
CCOc1cc(/C=C2/C(=O)ON=C2C)ccc1OCc1ccccc1F	none
O=C(Nc1nnc(C2CC(=O)N(c3ccc(F)cc3)C2)o1)c1ccc(F)cc1 (stereo not drawn)	none
O=C1CC(c2cccs2)Sc2nc(-c3ccc(F)cc3)nn21 (stereo not drawn)	none
CC(=O)NCc1csc(C2CCN(S(=O)(=O)c3cc(C)cc(C)c3)CC2)n1	none
CC(C)(C)c1ccc(C2=NC(C)(C)N(CC(=O)Nc3ccc(Cl)cc3)C2=O)cc1	none
Cc1cc(Nc2ccc(C(N)=O)cc2)n2nc(C)c(-c3ccccc3)c2n1	mHTT CaM bind 74
CNCC(O)Cn1c2ccccc2c2ccccc21 (stereo not drawn)	none
O=C(c1cc2ccccc2[nH]1)N1CCC2(C1)NC(=O)N(Cc1ccc(Cl)cc1)C2=O (stereo not drawn)	none
Cc1ccc2[nH]c3c(c2c1)CC(NC(=O)CC(C)C)CC3 (stereo not drawn)	mHTT CaM bind 93
O=C(Nc1cccc2cccnc12)c1ccccc1O	none
CCCS(=O)(=O)c1nc2ccccc2n1CC(=O)N1CCN(c2ccccc2)CC1	none
O=C(NC(=O)c1ccc([N+](=O)[O-])s1)Nc1ccc(F)cc1	none (no result: mHTT CaM bind)
CCOC(=O)c1ccc(NC(=O)Cn2cnc3c(c2=O)CN(Cc2ccccc2)CC3)cc1	none
CCOc1ccccc1NC(=O)c1c(NCc2ccncc2)sc2c1CCC2	none
CCN1c2cc(C)ccc2-n2cccc2C12CCN(C(=O)NCC1CCCO1)CC2 (stereo not drawn)	mHTT CaM bind 65
CC1=NN(c2ccccc2)C(=O)/C1=C/c1ccc(Br)s1	none
CCN1C(=O)/C(=C\c2nc3ccccc3c(=O)n2-c2ccccc2[N+](=O)[O-])c2ccccc21	mHTT CaM bind 56.0
O=C(c1cc2sc(Br)cc2n1CC1CCC1)N1CCCC1	none
CCOC(=O)N1CCC2(CC1)N=C(c1ccccc1)CC(c1cc(Cl)ccc1O)N2 (stereo not drawn)	none
Cc1nn(C)c2c(=O)n(CC(=O)NCc3cccc(Cl)c3)ccc12	none
CS(=O)(=O)c1ccc2nc(NCC3CCCO3)sc2c1 (stereo not drawn)	none
COc1cc(C(CC(=O)N2CCCC2)c2c(OC)cc(OC)c3c(-c4ccccc4)cc(=O)oc23)cc(OC)c1OC (stereo not drawn)	mHTT CaM bind 52.3
O=C1CCC[C@H]2C[C@H](NCc3ccc(F)cc3)CC[C@]23CCCN13	none
COC(=O)CN1C(=O)CCS(=O)(=O)c2ccccc21	none
CCOc1ccc(C2C(=O)c3ccccc3C2=O)cc1	none
Fc1ccc(NC/C=C/c2ccco2)cc1Cl	mHTT CaM bind 91
COc1ccc(/C=C/c2nc3ccccc3[nH]2)cc1	none
CSc1ccc(C(=O)O)s1	Pf apPOL block 88.2
COc1ccccc1NC(=O)N1CCN(c2ccccc2OC)CC1	none
Cn1c(=O)c(NCCc2ccc(Cl)cc2)nc2ccncc21	none
Cc1cc(O)c(CN2CCOCC2)c2c1C(=O)C(=Cc1cc3ccccc3o1)O2	none
Cc1ccccc1NS(=O)(=O)c1ccc(-c2ccccc2)cc1	mHTT CaM bind 80
CC1=C(C#N)C(=O)N(CCCO)C(=O)/C1=C\c1ccc(-c2cc(C)c(C)cc2[N+](=O)[O-])o1	mHTT CaM bind 79.0
CCOc1ccc(NC2=CC(=NS(=O)(=O)c3ccc(OCC)cc3)c3ccccc3C2=O)cc1	mHTT CaM bind 75
Cc1nn(CCCC(=O)Nc2cc(Oc3ccc(F)cc3F)cc([N+](=O)[O-])c2)c(C)c1[N+](=O)[O-]	mHTT CaM bind 80.0
Cc1cccc(C2=NC3(CCN(CC(=O)NCc4ccc(Cl)cc4)CC3)NC2=O)c1	mHTT CaM bind 53.3
COc1ccc(C(=O)NC(Nc2ccc(Br)cc2)C(Cl)(Cl)Cl)cc1 (stereo not drawn)	none
O=C(Cc1ccccc1F)N1CCCC(c2ccnc(Nc3ccccc3)n2)C1 (stereo not drawn)	mHTT CaM bind 85.6
O=C(NCCc1ccccc1F)C1CC(=O)N(c2ccc(Br)cc2)C1 (stereo not drawn)	none
O=C(CSc1nc2ncccc2[nH]1)Nc1ccc(F)cc1F	none
COc1cc(C2c3sc(=O)[nH]c3SC3C4CCC(C4)C23)ccc1O (stereo not drawn)	mHTT CaM bind 57.0
CC(C)(C)NC(=O)C1CCN(S(=O)(=O)c2ccc(Br)s2)CC1	none
CC(C)COC(=O)Oc1c(Cl)cc2oc(=O)sc2c1[N+](=O)[O-]	mHTT CaM bind 82
Cc1ccc(-c2nnc(CC(=O)NC3CCCC3)o2)cc1	none
COc1ccc(N=Cc2nc(-c3ccc([N+](=O)[O-])cc3)oc2O)c([N+](=O)[O-])c1	none
CCOc1cc(/C=C2/SC(=O)NC2=O)cc([N+](=O)[O-])c1O	none
CCc1ccc(CNC(=O)CCC(=O)N2CC3CCCN3c3ccccc32)cc1 (stereo not drawn)	mHTT CaM bind 55.4
Oc1oc(-c2ccccc2Br)nc1C=Nc1cccc(Cl)c1	none
FC(F)(F)c1cc(SCc2c(Cl)cccc2Cl)cc(C(F)(F)F)c1	none (no result: mHTT CaM bind)
c1cc(Nc2cccc3nccnc23)c2nccnc2c1	none
O=S(=O)(NCCNc1ccc(Nc2ccccn2)nn1)c1ccccc1C(F)(F)F	mHTT CaM bind 97
Cc1nc(SCC(=O)Nc2cccc(C(F)(F)F)c2)c(C#N)c(C)c1Cl	none
O=C1CN(C(=O)c2cccc(Cl)c2)C(c2ccc(F)cc2)c2cc(F)ccc2N1 (stereo not drawn)	none
Cc1c(C=Nc2ccc(C(C)C)cc2)sc2ccccc12	none (no result: mHTT CaM bind)
CC(=O)NC1=NN(C(C)=O)C(c2ccc(N(C)C)cc2)S1 (stereo not drawn)	none
CCC(CO)NCC(O)Cn1c2ccccc2c2ccccc21 (stereo not drawn)	none
O=S(=O)(c1ccc(C2Nc3c(Cl)cc(Cl)cc3C3C=CCC32)cc1)N1CCOCC1 (stereo not drawn)	none
CCOC(=O)Oc1cc2sc(=O)oc2cc1Br	none
O=C(Cc1csc(NC(=O)c2ccco2)n1)Nc1ccc(F)c(C(F)(F)F)c1	mHTT CaM bind 59
CN(C)c1ccc(C=C(C#N)S(=O)(=O)c2ccc(Cl)cc2)c(F)c1C#N	none (no result: mHTT CaM bind)
